# An excerpt weighted towards active compounds, which were near 3.3% of everything screened.
# ROMK primary = human ROMK K+ channel modulation, primary screen | B-score at 10 µM | 2% of 130,000 active | P48048 | AID 1918 | Tet-inducible ROMK, thallium flux fluorescence; actives lie on both sides;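 active = signal ratio slope over the read window, or its plate-corrected B-score, at least 3 SD from the plate mean, either direction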;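 note: B-score of the F/F0 ratio slope over 7 to 12 s after thallium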
# PERK inh = inhibitors of human PERK kinase | CHO PERK-DD fusion, SEAP luminescence translation reporter | AID 1416 | Q9NZJ5 | inhibition, % at 5.6 µM | 0.17% of 220,000 active;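 active = inhibition above the mean inhibition of all tested compounds plus 3 SD, set separately per screening campaign, cut at about 2.9% in these data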;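 note: PERK kinase domain activated by AP20187 dimerizer at 100 nM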
# Target sequence (Q9NZJ5 whole entry, looked up, the tested form may be a part): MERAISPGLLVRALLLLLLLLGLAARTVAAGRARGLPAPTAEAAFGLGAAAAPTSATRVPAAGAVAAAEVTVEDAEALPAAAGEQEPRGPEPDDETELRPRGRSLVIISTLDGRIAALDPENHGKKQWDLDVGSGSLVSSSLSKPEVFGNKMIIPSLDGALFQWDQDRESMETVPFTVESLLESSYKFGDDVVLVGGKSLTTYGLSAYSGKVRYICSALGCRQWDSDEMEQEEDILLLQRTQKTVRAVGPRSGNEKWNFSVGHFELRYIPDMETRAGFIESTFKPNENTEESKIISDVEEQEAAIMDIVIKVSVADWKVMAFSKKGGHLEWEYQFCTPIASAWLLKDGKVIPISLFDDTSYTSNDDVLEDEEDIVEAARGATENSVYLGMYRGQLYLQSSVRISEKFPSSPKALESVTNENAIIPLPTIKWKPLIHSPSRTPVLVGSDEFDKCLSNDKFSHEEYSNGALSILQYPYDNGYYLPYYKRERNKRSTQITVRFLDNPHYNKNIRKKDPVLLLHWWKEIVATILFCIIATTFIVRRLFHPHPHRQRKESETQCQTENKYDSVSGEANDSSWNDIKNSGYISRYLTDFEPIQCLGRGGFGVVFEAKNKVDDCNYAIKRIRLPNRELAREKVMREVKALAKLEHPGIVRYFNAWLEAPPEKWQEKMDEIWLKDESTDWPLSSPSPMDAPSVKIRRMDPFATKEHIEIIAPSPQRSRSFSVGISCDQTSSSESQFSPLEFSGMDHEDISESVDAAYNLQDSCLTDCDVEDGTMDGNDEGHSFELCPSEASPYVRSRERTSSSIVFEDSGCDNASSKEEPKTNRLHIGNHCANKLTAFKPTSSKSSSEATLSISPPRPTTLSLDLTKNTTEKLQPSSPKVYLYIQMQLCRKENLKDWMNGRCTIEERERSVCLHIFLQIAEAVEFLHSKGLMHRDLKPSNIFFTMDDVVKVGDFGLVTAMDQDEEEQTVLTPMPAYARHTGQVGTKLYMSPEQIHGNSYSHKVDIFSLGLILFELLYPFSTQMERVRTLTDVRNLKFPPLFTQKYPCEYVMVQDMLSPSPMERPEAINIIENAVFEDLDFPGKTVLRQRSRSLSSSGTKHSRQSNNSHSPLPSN
# Arbovirus anti = blocks arbovirus infection. arbovirus infection cell-based antiviral screen. inhibition, % at 10 µM. 0.37% of 200,000 active. AID 1251; in the data active = inhibition above about 30%
# WT yeast gro inh = growth inhibition of WT yeast, mitochondrial fusion screen; 2.1% of 190,000 active; inhibition, % at 10 µM; mitochondrial fusion phenotypic screen, WT strain; in the data active = inhibition above about 58%; tested in S. cerevisiae
# ROMK hit retest = confirmation of human ROMK potassium channel modulators. shares compounds with ROMK primary. ROMK thallium flux, fluorescence ratio; stronger effect = lower value. normalized thallium flux (F/F0 slope) at 10 µM. 54% of 3,000 active. AID 1917;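 active = Flux at 10 µM at least 3 SD below or above vehicle control mean in one or both replicates; inconclusive = no clear call, values can overlap the other calls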
# A number is an active result; 0 = inactive; ? = inconclusive; - = not tested or not shown.
SMILES,ROMK primary,PERK inh,Arbovirus anti,WT yeast gro inh,ROMK hit retest
COc1ccccc1/C=N/NC(=O)C(=O)N1CCN(c2ccccc2OC)CC1,0,0,0,0,-
CCCCCc1ccc(OCCCC[n+]2ccc(C)cc2)c(CCCCC)c1,-5.6,0,0,98,0.047
CCOC(=O)C1=NN(N=O)C2(CC(=O)N(c3cc(C)cc(C)c3)C2=O)C1 (stereo not drawn),0,0,0,0,-
COc1ccc(CCNC(=O)COC(=O)/C=C/c2cc(OC)c(OC)c(OC)c2)cc1OC,-,0,0,0,-
COCc1cc(=O)[nH]c(-c2ccccc2)n1,0,0,0,0,-
COc1ccc(N2CC(C(=O)N/N=C/c3cc([N+](=O)[O-])ccc3O)CC2=O)cc1 (stereo not drawn),0,0,0,0,-
O=C(CNc1ccc(Cl)cc1)c1ccc(Br)cc1,2.7,0,0,0,0
N#CC1=C(N)SC(N)=C(C#N)C1c1ccc(C(F)(F)F)cc1,-3.5,0,0,0,0.045
O=C(Nc1cccc(O)c1)c1cc(S(=O)(=O)N2CCCC2)ccc1Cl,3.4,0,0,0,0.1
OCCCCNCc1ccc(OCc2ccc(Cl)cc2Cl)cc1,-,0,0,0,0.053
Cc1cccc(-n2c(O)c(/C=N/NC(=O)c3ccccc3Cl)c3ccccc3c2=O)n1,-,0,0,0,-
COc1ccc(/C=C(/C(=O)c2ccc(Cl)cc2Cl)n2cncn2)cc1,0,0,0,0,-
CC(=O)N1CCN(C(=O)CC2OC(=O)c3ccccc32)CC1 (stereo not drawn),-,0,0,0,-
O=C(Cc1ccccc1)NCc1ccc(-n2cccc2)cc1,2.5,0,0,0,0
Cc1ccc(N2C(=O)c3ccccc3C2=O)cc1,0,0,-,-,-
N#Cc1nc(-c2ccc(OCc3ccc(Cl)cc3)cc2)oc1N1CCC(C(N)=O)CC1,-,0,0,0,-
CCOC(=O)c1c(C)[nH]c(C)c1C(=O)CSc1nnc(-c2ccncc2)n1Cc1ccccc1,0,0,0,0,-
COc1cc(/C=C2\SC(=S)N(NS(=O)(=O)c3ccccc3)C2=O)ccc1O,-,0,-,-,0.0412
Cc1ccccc1N1CC(C(=O)O)CC1=O (stereo not drawn),0,0,0,0,-
NC(=O)c1nnn(-c2cccc(C(F)(F)F)c2)c1-c1ccccc1,0,0,-,-,-
CCn1c(C)cs/c1=N\C(=S)Nc1ccccc1C,3.2,0,0,62,0
O=C(CCc1ccc(Oc2cc([N+](=O)[O-])cc([N+](=O)[O-])c2)cc1)N1CCCCCC1,-2.93,0,0,66.4,0.0642
CCOc1ccccc1NC(=O)C(=O)NCC1CCCN1CC (stereo not drawn),0,0,0,0,-
CN(c1ccccc1)S(=O)(=O)c1cccc(NC(=O)c2ccncc2)c1,-,0,-,-,0
CCOC(=O)c1cc2c(C)n(-c3ccc(C)cc3)c(C)c2ccc1=O,0,0,0,0,-
SMILES,ROMK primary,PERK inh,Arbovirus anti,WT yeast gro inh,ROMK hit retest
O=C(Nc1ccc(Cl)cc1Cl)N1CCN(c2ncccn2)CC1,-3.8,0,0,0,0
O=C(N/N=C1\CC2CC=CC12)c1ccc(Br)cc1 (stereo not drawn),0,0,0,0,-
Cc1[nH]n(-c2ccccc2)c(=O)c1N=Nc1ccccc1,0,0,0,0,-
S=C(NCCc1ccccc1)NC1CC2CCC(C1)N2Cc1ccccc1 (stereo not drawn),-2.33,0,0,0,0.0571
Cc1nc2scc(-c3cccs3)c2c(=O)o1,-,0,0,0,-
CCCCCCN1C=CC=C/C1=C\C=C(C#N)C#N,-4.4,0,-,-,0.043
Cc1ccc(CNc2nc(Cl)c(C#N)s2)cc1,1.1,0,0,0,0
Cc1ccccc1N1C(=O)c2sc3nc4c(c(=O)n3c2C1=O)CCC4,-3.13,0,0,0,0
CCn1c(NC(=O)Nc2ccccc2OC)nc2ccccc21,-,0,0,0,-
CCOC(=O)C1CCCN(c2ncnc3c2oc2ccccc23)C1 (stereo not drawn),-,0,0,0,0.054
COc1ccc(N/N=C(\C#N)C(=N)SCc2ccccc2)cc1,-,0,0,0,0.053
COc1ccc(CCNC(=O)c2ccc(CNc3nc(=S)[nH]c4ccccc34)cc2)cc1OC,0,0,0,0,-
COc1ccc(O[C@H]2C=C[C@@H](c3ccccc3)O[C@@H]2CO/N=C(\C)CCC(=O)OC[C@H]2O[C@H](c3ccccc3)C=C[C@@H]2Oc2ccc(OC)cc2)cc1,0,0,0,0,-
CCOC(=O)c1nn(-c2ccc(C)cc2)c(=O)c2c(N)scc12,-,0,0,0,0
N#CCCCCN1CCCC1,-,0,-,-,-
CCCCOC(=O)C[N+](C)(C)CCOC1CC2CCC1(C)C2(C)C (stereo not drawn),-,0,0,0,-
Cn1c(Cc2ccccc2)nnc1SCc1nc2ccccc2c(=O)[nH]1,0,0,0,0,0
CC(=NCc1ccco1)c1c(O)n(C2CCCCC2)c(=O)[nH]c1=O,-2.82,0,0,0,0.0585
CC1=Nc2cc(C(=O)NCCCOC(C)C)ccc2Sc2ccc(C)cc21,4.3,0,0,0,0
Nc1[nH]n(-c2ccccc2)c(=O)c1N=Nc1ccc2c(c1)OCCO2,0,0,0,0,-
O=C1c2cccc3c(N4CCCCC4)ccc(c23)C(=O)N1c1cccc(O)c1,-3.6,0,0,0,?
COc1ccc(Cn2c(O)c(C=Nc3ccc(OC)cc3)c3ccccc3c2=O)cc1,-,0,0,0,-
CCCNc1nc2c(c(=O)n(C)c(=O)n2C)n1CCc1ccccc1,0,0,0,0,-
CS(=O)(=O)n1nc(OC(=O)c2cc(Br)ccc2Cl)cc1N,-3,0,0,0,0.054
CCOC(=O)C1=C(c2ccccc2)NC(N)=NC1c1ccc(OCc2ccc(C(=O)OC)cc2)cc1 (stereo not drawn),-,0,-,-,0.053
SMILES,ROMK primary,PERK inh,Arbovirus anti,WT yeast gro inh,ROMK hit retest
Cc1cc(C)c(C(=O)CSc2nnc(C)c(=O)[nH]2)cc1C,0,0,0,0,-
CNCCOc1ccccc1OC(C)C,0,0,0,0,-
CCN(CC)S(=O)(=O)c1ccc(Cl)c(NC(=O)COC(=O)c2cccn2C)c1,2.7,0,0,0,0
Cc1ccc2c(c1)[nH]c1c(N3CCN(Cc4ccccc4)CC3)ncnc12,-,0,0,0,-
COc1ccc(-c2ccnc(SCC(=O)Nc3ccccn3)n2)cc1,0,0,0,0,-
CCCCN=c1scc(-c2ccc3c(c2)NC(=O)CO3)n1N=C1CCCC1,0,0,0,0,-
Cc1ccc(C(=O)NCC(=O)OC(C)C(=O)Nc2ccc(N3CCOCC3)cc2)s1 (stereo not drawn),0,0,-,-,-
COc1ccc(N2CCc3c(C)nc4c(OC)cc(OC)cc4c32)c(OC)c1,-,0,0,0,0.061
O=C(NCc1nnc2c3ccccc3c(-c3ccccc3)nn12)c1ccc(Cl)cc1,-,0,0,0,0
Nc1nc(=S)c2ncn(C3CCCC3)c2[nH]1,-,0,-,-,-
Cc1cccc(COCC(Cc2ccccc2)N2CCN(C(=O)c3ccc(Cl)c(Cl)c3)CCC2=O)c1 (stereo not drawn),-2.6,0,0,0,0.06

# Screens deposited in PubChem BioAssay by several laboratories.
